Rows were chosen to be rich in hits. Some 3.7% of all compounds tested hit in one or more screens of this group.
ATXN2 expr inh: ATXN2 expression inhibition; HEK-293 ATXN2-luciferase reporter, luminescence, 24 h; Potency, µM (titrated, usually from 57 µM), most hits filed as inhibitors; 360,000 tested, 0.72% active; further: nearly all actives have a fitted effect of over 55% in size
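qHTS (up to 57 uM final) was run with 24 h compound exposure of reporter cells at 37 °C. Each well was multiplexed: SteadyGlo luminescence measured ATXN2-luciferase expression after a fluorogenic Gly-Phe-AFC viability readout (25 uM final).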
HepG2 viability: counter-screen for TGF-b inhibitors: cytotoxicity in HepG2 cells. HepG2 CAGA-GFP viability, ATP luminescence, 18 h. Potency, µM (highest dose often 46.1 µM), hits mostly cytotoxic. 410,000 tested, 0.76% active
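HepG2 CAGA-GFP cells (1000/well, DMEM with 1% FBS) received compound, then TGF-beta at 500 pg/mL final, and were incubated 18 hours at 37 degrees C. Viability was read by CellTiter-Glo luminescence. Media-only wells were set as complete cell-killing and DMSO as no toxicity.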
GLP-1R inv ag: acts as inverse agonist at human GLP-1 receptor; Potency, µM (top dose mostly 38.3 µM), hits mostly inhibitors; HEK293 GLP-1R CRE-luciferase, luminescence, 24 h; GLP-1R form is constitutively active; 410,000 tested, 1.6% active; AID 624417; further: nearly all actives have a fitted effect of over 55% in size
Target sequence (P43220 whole entry, looked up): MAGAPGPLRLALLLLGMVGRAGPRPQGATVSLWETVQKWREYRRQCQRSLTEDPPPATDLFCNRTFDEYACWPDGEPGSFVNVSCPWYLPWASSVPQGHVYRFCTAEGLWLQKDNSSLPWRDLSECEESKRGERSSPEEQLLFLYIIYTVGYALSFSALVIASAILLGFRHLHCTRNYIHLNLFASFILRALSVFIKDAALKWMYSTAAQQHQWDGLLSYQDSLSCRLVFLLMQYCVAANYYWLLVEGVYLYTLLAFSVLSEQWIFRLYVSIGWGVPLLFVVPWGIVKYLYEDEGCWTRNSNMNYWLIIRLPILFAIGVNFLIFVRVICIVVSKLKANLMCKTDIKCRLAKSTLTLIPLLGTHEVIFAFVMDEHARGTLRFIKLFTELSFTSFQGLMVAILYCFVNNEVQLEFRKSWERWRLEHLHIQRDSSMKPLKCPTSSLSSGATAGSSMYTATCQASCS
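Readout was luciferase luminescence, measured 12 min after detection reagent at room temperature. Beforehand, GLP-1R reporter HEK293 cells had sat 12 h, then received compounds for 24 hr at 37 deg C.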
TGFb SMAD3 inh: blocks TGF-b signaling | HepG2 CAGA-GFP TGF-b/SMAD3 reporter, GFP fluorescence, 18 h; TGF-beta stimulated, 500 pg/mL final | Potency, µM (series often up to 46.1 µM), actives largely listed as inhibitors | 410,000 tested, 1.2% active | AID 588855; further: nearly all actives have a fitted effect of over 65% in size
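Inhibition of TGF-beta-driven CAGA-GFP reporter expression in HEPG2 cells is measured by cellular GFP fluorescence after 18 h stimulation with 500 pg/mL recombinant TGF-beta in 1% FBS medium at 37 degrees C.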
GLP-1R agonist: GLP-1 receptor (human) agonism | P43220 | HEK293 GLP-1R CRE-luciferase, luminescence, 4-6 h; cells express a hypersensitive GLP-1R form | Potency, µM (series often up to 45.6 µM), most hits filed as activators | 380,000 tested, 0.007% active
ATXN viability: viability counter-screen for ATXN expression inhibitors. AID 651635. 400,000 tested, 0.49% active. Potency, µM (series often up to 56.7 µM), most hits filed as cytotoxic. S2 cells (HEK-293 line with an ATXN2-luciferase reporter) viability, CellTiter-Fluor protease fluorescence, 24 h; further: nearly all actives have a fitted effect of over 40% in size
Numbers stand for hits; . = inactive; ? = inconclusive; / = no result given. The call rests on the fitted dose curve; in most records, active means well fitted curve in the direction sought with a large enough effect; inconclusive means small, poorly fitted or top-dose-only effect, or another doubt; inactive means no such curve, though single readings can be large; an effect the other way counts as inactive or inconclusive.

SMILES	ATXN2 expr inh	HepG2 viability	GLP-1R inv ag	TGFb SMAD3 inh	GLP-1R agonist	ATXN viability
Cc1ncc2c(c1CNC(=O)c1ccccc1F)CCN(C(=O)c1csc(-c3cccs3)n1)C2	/	/	/	/	/	.
COC(=O)c1ccc(C(=O)NCC2Cc3cccc(-c4ccc(C(=O)OC)cn4)c3O2)cc1 (stereo not drawn)	/	/	/	/	/	.
OCCN(CCCn1c(C(F)(F)F)nc2ccccc21)c1nc(CN2CCCCC2)cs1	.	.	.	.	.	.
COc1ccccc1-c1ccnc(-n2ncc(C(=O)N3CCCCC3c3cccnc3)c2C)n1 (stereo not drawn)	/	/	/	/	/	.
CCOc1ccccc1CNC(=O)Cn1cc2c(n1)-c1c(oc(C(=O)N3CCCC3)c1C)CC2	/	.	.	?	/	/
CCOc1ccc(N2CC(NC(=O)c3ccc(S(=O)(=O)N4CCCCC4)cc3)CC2=O)cc1 (stereo not drawn)	/	.	.	.	/	/
O=C(O)c1ccccc1C(=O)Nc1ccc(Oc2cccc3ccccc23)cc1	1.6µM	.	.	.	.	.
CC(=O)c1ccc(Nc2cc(C)nc3nc(Cc4ccccc4)nn23)cc1	.	.	.	?	/	.
Cc1cccc(Nc2nc(N)nc(CCl)n2)c1C	1µM	.	5µM	14µM	.	?
Cc1cnc(-n2ncc(C(=O)NCc3ccncc3)c2C2CC2)nc1-c1cccs1	/	/	/	/	/	.
CC(C)NC(=O)c1cn(C2CCC(NC(=O)C(C)(C)C)CC2)nn1 (stereo not drawn)	/	/	/	/	/	.
CCOC(=O)c1ccc2c(c1)n(CC)c(/C=C/Nc1ccccc1)[n+]2CC	?	.	.	.	.	11µM
Cc1c(CN2CCOc3c(O)cc(-c4nc5ccccc5s4)cc3C2)cnn1C	/	/	/	/	/	.
Cc1csc2c(N3CCN(C(=O)Nc4ccc(Cl)c(Cl)c4)CC3)ncnc12	20µM	.	.	?	.	?
CCOC(=O)CN1C(c2ccc(O)cc2)Nc2ccc(Br)cc2C1c1ccccc1 (stereo not drawn)	?	.	?	?	.	20µM
COc1cc(OC)nc(Oc2ccccc2C(=O)Oc2ccc(Cl)cc2)n1	.	.	3.16µM	.	.	.
Cc1ccc(CN2[C@H]3CCCC[C@@H]3OCCS2(=O)=O)cc1	/	.	/	.	/	/
O=C(CO)NCCCOc1cccc(CN2CCCCC2)c1	/	/	/	/	.	/
Cc1cc(C(=O)NCCC(c2ccccc2)c2ccccc2)c(C)o1	.	.	8.9µM	.	.	.
N#CCNC(=O)c1ccc(-c2ccnc(Nc3ccc(N4CCOCC4)cc3)n2)cc1	19µM	/	/	/	/	/
Cc1ccccc1OCC(O)CN1CCN(CCN2C(=O)c3cccc4cccc(c34)C2=O)CC1 (stereo not drawn)	.	.	.	.	.	?
COc1cc(/C=N/NS(=O)(=O)c2ccc3ccccc3c2)ccc1OCc1ccc(C(=O)O)cc1	.	.	2.5µM	.	.	.
COc1ccc(N(C(=O)CCl)C(C(=O)NCCc2ccccc2)c2cccs2)cc1 (stereo not drawn)	28µM	16µM	?	?	.	13µM
COC(=O)c1nc2n(n1)C(c1cc(OC)ccc1OC)C(C(=O)Nc1ccc(C)cc1C)=C(C)N2 (stereo not drawn)	.	.	.	.	.	.
COc1ccc(-c2cn(Cc3ccc(C(=O)c4ccccc4)cc3)nn2)cc1	.	.	?	10µM	.	?
COc1ccc(CCNc2nc(C)nc3c2oc2ccccc23)cc1OC	?	.	.	.	.	.
CCSc1nnc(NC(=O)c2cc(C)nc3ccccc23)s1	.	.	.	.	.	.

Screens from PubChem BioAssay.
